Results: PubChem BioAssay AID1053 (University of Pittsburgh Molecular Library Screening Center, 2008)
Several values for one entry are separate records, joined by “and”; a condition that tells them apart may be missing. Identical values can stand only once.

target: Serine/threonine-protein kinase PLK1 (Homo sapiens) (UniProt P53350); test: Plk1 polo box domain binding inhibitors, SAR follow-up, biochemical, fluorescence polarization, purchased analogs (AID 1053); settings: Plk1 PBD fluorescence polarization peptide binding; at 20 µM; stronger effect = higher value
Sequence (P53350 whole entry, looked up, the tested form may be a part): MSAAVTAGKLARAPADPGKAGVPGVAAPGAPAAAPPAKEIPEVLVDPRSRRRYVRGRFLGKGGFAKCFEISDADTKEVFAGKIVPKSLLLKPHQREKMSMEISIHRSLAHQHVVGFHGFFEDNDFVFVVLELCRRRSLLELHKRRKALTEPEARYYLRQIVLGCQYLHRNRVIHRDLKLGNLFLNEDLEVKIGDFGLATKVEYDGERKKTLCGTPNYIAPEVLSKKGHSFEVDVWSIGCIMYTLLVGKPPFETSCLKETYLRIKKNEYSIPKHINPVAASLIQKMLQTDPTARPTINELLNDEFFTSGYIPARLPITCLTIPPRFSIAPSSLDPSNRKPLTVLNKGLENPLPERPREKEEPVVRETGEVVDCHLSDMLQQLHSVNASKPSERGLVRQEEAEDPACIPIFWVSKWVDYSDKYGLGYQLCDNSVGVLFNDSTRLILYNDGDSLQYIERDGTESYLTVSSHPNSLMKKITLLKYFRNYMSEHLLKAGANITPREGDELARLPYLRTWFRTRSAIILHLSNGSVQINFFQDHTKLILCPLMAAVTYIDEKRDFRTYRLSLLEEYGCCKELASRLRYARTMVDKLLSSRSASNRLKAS

inhibition, inactive:
CCCCCOC(=O)c1ccc(NC(=O)c2ccc([N+](=O)[O-])cc2)cc1 28.2%, CCn1nc(-c2ccc(C)cc2)nc2c(=O)n(C)c(=O)nc1-2 16.7%, CCCCCC(=O)N(CN1C(=O)c2ccccc2C1=O)c1ccc(OCc2ccccc2)cc1 -7.17%, CCc1ccc(-c2nc3c(=O)n(C)c(=O)nc-3n(CC)n2)cc1 5.6% and 4.47%, CCOC(=O)c1ccc(N=Cc2c(O)n(Cc3ccccc3)c(=O)[nH]c2=O)cc1 -22.9%, CCOC(=O)c1ccc(NC(=O)c2cc3ccccc3oc2=O)cc1 -10.3%, CCOC(=O)c1ccc(NC(=O)C2COc3ccccc3O2)cc1 (centres undefined) -40.6%, CC(=O)c1ccc(N(CN2C(=O)c3ccc([N+](=O)[O-])cc3C2=O)C(C)=O)cc1 -32.8%, CN(C)c1ccc(-c2nnc3c(n2)c(=O)n(C)c(=O)n3C)cc1 -22%, O=c1cc[nH]c2cc(N3CCOCC3)c(F)cc12 -49%, CC(=O)N(CN1C(=O)c2cc(Cl)c(Cl)cc2C1=O)c1ccc(C)c(Cl)c1 -45.5%, O=C1NC(=O)C(=Cc2cc(Cl)c(OCc3ccc(C(=O)O)cc3)c(Cl)c2)C(=O)N1 -37.4%, CCOC(=O)c1ccc(N=Cc2c(O)n(-c3cccc(OC)c3)c(=O)[nH]c2=O)cc1 -40.6%, CCCCCC(=O)N(CN1C(=O)c2ccccc2C1=O)c1ccccc1OC -35.4%
